A selection: hits, their analogues and other compounds. The true share with any hit is near 31%.
PLAP activator: activates human placental alkaline phosphatase | P05187 | purified PLAP enzyme, luminescent substrate read-out; active compounds read high | activation fold at 20 µM | 96,000 compounds, 1.2% hits; in the data active means activation fold above about 2
Target sequence (P05187 whole entry, looked up): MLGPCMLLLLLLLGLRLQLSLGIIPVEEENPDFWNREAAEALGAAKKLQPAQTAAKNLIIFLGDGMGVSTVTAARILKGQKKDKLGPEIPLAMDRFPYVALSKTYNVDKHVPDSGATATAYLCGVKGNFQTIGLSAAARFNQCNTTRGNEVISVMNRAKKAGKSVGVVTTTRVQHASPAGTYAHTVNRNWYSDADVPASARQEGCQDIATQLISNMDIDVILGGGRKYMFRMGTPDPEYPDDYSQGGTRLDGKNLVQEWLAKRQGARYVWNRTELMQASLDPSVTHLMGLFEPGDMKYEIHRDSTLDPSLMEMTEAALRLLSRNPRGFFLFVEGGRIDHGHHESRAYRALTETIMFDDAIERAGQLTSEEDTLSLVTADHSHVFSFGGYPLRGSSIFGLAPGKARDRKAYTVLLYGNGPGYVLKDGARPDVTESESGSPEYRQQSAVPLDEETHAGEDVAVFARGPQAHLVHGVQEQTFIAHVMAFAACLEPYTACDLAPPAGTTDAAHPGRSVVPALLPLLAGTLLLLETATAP
CYP2C19 inh: blocks human cytochrome P450 2C19; P33261; CYP2C19 Supersomes, luciferin-H EGE luminescence, 30 min; inhibition, % at 5 µM; 96,000 compounds, 21% hits; AID 778;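 active means CYP2C19 inhibition above a set limit at 5 µM in the primary screen, cut at about 50% in these data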;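 further: plate controls were negative control wells for no effect and 2.5 mM tranylcypromine positive control for full effect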
CYP2C9 inh: inhibitors of human CYP2C9 | 96,000 compounds, 20% hits | inhibition, % at 5 µM | AID 777 | CYP2C9 Supersomes, luciferin-H conversion, luminescence;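 active means blocking of liver enzyme CYP2C9 beyond about 50% at 5 µM, limit read from the data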
CYP2C19 act: cytochrome P450 2C19 (human) activation. P33261. recombinant CYP2C19, luciferin-H EGE luminescence; active compounds read high; 0 = fully inhibited enzyme, 1 = untreated enzyme. activation factor at 5 µM. 96,000 tested, under 10 active;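 active means activation factor of at least 2 at 5 µM in the primary screen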;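 further: 0 = wells with 2.5 mM tranylcypromine and 1 = vehicle-only wells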
CYP2C9 activ: activators of human CYP2C9. 96,000 compounds, 1.4% hits. activation factor at 5 µM. P11712. recombinant CYP2C9, luciferin-H conversion, luminescence; active compounds read high; factor 1 = untreated enzyme, 0 = blocked. AID 1024;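 active means activation factor of 2 or more for CYP2C9 at a 5 µM dose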;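 further: 0 = sulfaphenazole-blocked wells and 1 = vehicle-only wells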
* hit, by the source's call.

SMILES	PLAP activator	CYP2C19 inh	CYP2C9 inh	CYP2C19 act	CYP2C9 activ
Cc1ccc(C)c(S(=O)(=O)Nc2ccccc2C(=O)Nc2cc(C)on2)c1	1.4	10	55*	0.9	0.4
COc1ccccc1N1CCN(C(=O)C2CCN(S(=O)(=O)c3ccc(Cl)cc3)CC2)CC1	1.5	20	21	0.8	0.8
COc1ccc(C)cc1NC(=O)c1ccc(S(=O)(=O)N2CCOCC2)cc1	1.1	5	-264	1	3.6*
Cc1ccc(C)c(Cn2c(CO)nc3ccccc32)c1	0.9	36	6	0.6	0.9
CCOc1ccc(-n2c(SCC(=O)Nc3ccc4c(c3)OCO4)nc3c(c2=O)SCC3)cc1	1.4	33	59*	0.7	0.4
COC(=O)C1CCN(c2nc3ccccc3nc2C(C#N)C(=O)OCC(C)C)CC1 (stereo unspecified)	1.1	34	48	0.7	0.5
CS(=O)(=O)N(CC(=O)N1CCOCC1)c1ccc2c(c1)OCO2	1	12	11	0.9	0.9
Cc1ccc(Cn2nc(C)c3cc(C(=O)OCC(N)=O)sc32)cc1	0.8	0	31	1	0.7
CCOC(=O)c1ccc(S(=O)(=O)N2CCN(CC3CC=CCC3)CC2)cc1 (stereo unspecified)	1.2	5	0	0.9	1
COc1cccc(/C=N\NC(=O)c2cc(OCC(F)(F)F)ccc2OCC(F)(F)F)c1	1	12	20	0.9	0.8
COc1ccc(CCNC(=O)CSc2ncn[nH]2)cc1	0.9	52*	14	0.5	0.9
O=C(COc1ccc(Br)cc1)Nc1ccncc1	0.8	100*	97*	0	0
COc1cc([N+](=O)[O-])ccc1NC(=O)C[n+]1cccc(C)c1	0.9	-4	-7	1	1.1
CCOC(=O)c1sc2cc([N+](=O)[O-])cc(SCC(=O)OC)c2c1N	1.2	60*	87*	0.4	0.1
Cc1ccc(NS(=O)(=O)c2ccccc2)c2c1CC(C)(C)O2	0.9	66*	-100	0.3	2*
Cc1ccc(-c2nc3cnccn3c2Nc2ccc3c(c2)OCO3)cc1	1.6	78*	86*	0.2	0.1
O=C(NCc1ccccc1)c1ccc(-c2ccccc2F)o1	0.9	62*	48	0.4	0.5
O=C(Cc1cccs1)Nc1nc(-c2ccccc2)cs1	0.8	51*	61*	0.5	0.4
COc1cc(NC(=O)c2cc(C3CC3)on2)c(OC)cc1Cl	1	9	1	0.9	1
CCn1cc(Br)c(C(=O)NN)n1	1	8	-23	0.9	1.2
O=S1(=O)c2ccccc2N=NN1Cc1cc(Cl)cc(Cl)c1	1.1	33	54*	0.7	0.5
CC1CN(C(=O)CN2C(=O)c3ccccc3C2=O)CC(C)O1 (stereo unspecified)	0.9	-3	-1	1	1
Cc1cc(Br)cc(C)c1NC(=S)NC(=O)CC(C)C	0.8	-4	2	1	1
O=C(Nc1ccc2c(c1)OCCO2)c1cccc(S(=O)(=O)N2CCOCC2)c1	0.8	5	5	0.9	1
COc1ccccc1N1CCN(S(=O)(=O)CC23CCC(CC2=O)C3(C)C)CC1 (stereo unspecified)	1.6	60*	-24	0.4	1.2
SMILES	PLAP activator	CYP2C19 inh	CYP2C9 inh	CYP2C19 act	CYP2C9 activ
O=C(COC(=O)c1ccc(S(=O)(=O)N2CCCC2)cc1)NCc1ccc(F)cc1	0.8	23	26	0.8	0.7
CN(C)S(=O)(=O)N1CCN(S(=O)(=O)c2ccc(F)cc2)CC1	0.9	13	0	0.9	1
CCOC(=O)c1c(C)[nH]c(C(=O)OCC(=O)Nc2cc(C)ccc2OC)c1C	0.9	6	33	0.9	0.7
O=C(CSc1nc2ccc(Cl)cc2[nH]1)c1ccc2c(c1)OCO2	1.1	26	66*	0.7	0.3
CCOC(=O)c1sc(C)c2c1NC(C)(c1cccs1)NC2=O (stereo unspecified)	1	31	63*	0.7	0.4
CCN1CCN(C(=O)CCN2C(=O)COc3ccc(C)cc32)CC1	1.2	27	-30	0.7	1.3
